Bioassay records: PubChem, National Center for Advancing Translational Sciences (NCATS)
KB-3-1 cytotox – kills parental KB-3-1 adenocarcinoma cells; KB-3-1 viability, CellTiter-Glo ATP luminescence, 72 h; Potency, µM (top dose mostly 46.1 µM), usual class: cytotoxic; 400,000 compounds, 1.4% hits; AID 1347075; note: nearly all actives have a fitted effect of over 60% in size
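Cytotoxicity in the drug-sensitive parental line KB-3-1 was scored as loss of CellTiter-Glo luminescence following 72 h incubation with compound. Values come from curve fitting of normalized concentration-response data.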
HT1080-NT tox – kills 2HG-producing HT-1080-NT fibrosarcoma cells | Potency, µM (series often up to 46.1 µM), most hits filed as cytotoxic | 360,000 compounds, 1.6% hits | AID 686970 | HT-1080-NT fibrosarcoma viability, CellTiter-Glo ATP luminescence, 48 h;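 note: NT is the 2HG producing partner of a matched IDH1 knockdown line; nearly all actives have a fitted effect of over 55% in size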
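Compounds were tested in concentration-response format on HT-1080-NT cells for 48 hours at 37 degrees C. Cell viability came from CellTiter-Glo luminescence; curves were classified by r2, response magnitude and activity.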
TDP1 cell noCPT – qHTS for Inhibitors of human tyrosyl-DNA phosphodiesterase 1 (TDP1): qHTS in cells in absence of CPT. DT40 Tdp1-/- hTDP1 cells, no CPT, ATP luminescence, 48 h. Potency, µM (titrated, usually from 46.2 µM), usual class: inhibitors. 420,000 compounds, 15% hits. AID 686978, 2013; note: nearly all actives have a fitted effect of over 55% in size
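Growth of hTDP1-complemented DT40 Tdp1-knockout cells is measured by ATP luminescence after at least 48 hr compound exposure at 37 °C, with DMSO substituting for the 20 nM CPT used in the parallel screen.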
KB-V1 MDR tox – KB-V1 MDR subline cytotoxicity | KB-V1 MDR cells viability, CellTiter-Glo, 72 h | Potency, µM (top dose mostly 46.1 µM), actives largely listed as cytotoxic | 400,000 compounds, 3.4% hits | AID 1347076; note: nearly all actives have a fitted effect of over 60% in size
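Cytotoxicity toward P-gp-expressing KB-V1 cells was determined as loss of CellTiter-Glo luminescence after 72 h at 37 degrees C. Compounds were tested in quantitative HTS format across a concentration range, with curves fitted to normalized data.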
HT1080 IDH1KD tx – kills HT-1080 cells with IDH1 knockdown; 360,000 compounds, 2% hits; HT-1080 IDH1 knockdown viability, ATP luminescence, 48 h; Potency, µM (top dose mostly 46.1 µM), actives largely listed as cytotoxic; AID 686971
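CellTiter-Glo luminescence after 48 h compound exposure at 37 degrees C of IDH1-knockdown HT-1080 cells in 5% FBS RPMI. %Activity scaled between DMSO wells and cell-free media wells, with curves fitted and assigned curve classes.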
DT40 TDP1 CPT – DT40-hTDP1 cell growth loss with CPT | chicken DT40 Tdp1-/-;hTDP1 cells + 20 nM CPT, ATP luminescence, 48 h | Potency, µM (doses to about 46.2 µM), hits mostly inhibitors | 420,000 compounds, 12% hits | AID 686979; note: nearly all actives have a fitted effect of over 55% in size
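Cell growth measured by CellTiter-Glo luminescence after a minimum 48 h, 37 C compound exposure with 20 nM CPT in Tdp1-knockout DT40 cells stably expressing hTDP1, seeded 400/well; qHTS titration format.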
Each line names hits and unclear results; the compound was inactive in the other large screens; ! = a repeat was not active. In the library only some 19% were active in any assay of this set; here they are far more common. Calls come from the whole dose curve; as a rule, active = well fitted curve in the direction sought with a large enough effect; inconclusive = small, poorly fitted or top-dose-only effect, or another doubt; inactive = no such curve, though single readings can be large; an effect the other way counts as inactive or inconclusive.

CCn1c(=S)sc2c(=O)n(-c3ccccc3)c(SCC(=O)NCc3ccco3)nc21	TDP1 cell noCPT inconclusive, DT40 TDP1 CPT 18µM
CCN(CC)S(=O)(=O)c1ccc(N2CCOCC2)c(NC(=O)c2cc(=O)[nH]c3ccccc23)c1	none
Cc1cccc(C)c1NC(=O)C1(C)CSCC(=O)N1CCc1ccc(O)cc1 (configuration not stated)	none
CCOc1ccc(OCC)c(NC(=O)c2cc(-c3cccs3)nc3ccccc23)c1	none (no result: HT1080-NT tox, HT1080 IDH1KD tx)
CCOC(=O)C1=CCN(S(=O)(=O)c2ccc(C)cc2)C1c1cccc(C)c1 (configuration not stated)	TDP1 cell noCPT 18.4µM, KB-V1 MDR tox inconclusive, HT1080 IDH1KD tx inconclusive, DT40 TDP1 CPT inconclusive
O=C(NC(c1ccc(F)cc1)c1ccc2ccccc2n1)C1CCN(CCOc2ccc(Cl)cc2Cl)CC1 (configuration not stated)	KB-3-1 cytotox inconclusive, HT1080-NT tox inconclusive, TDP1 cell noCPT inconclusive, KB-V1 MDR tox inconclusive, HT1080 IDH1KD tx 12µM, DT40 TDP1 CPT 16µM
OCc1ccccc1-c1nc(NCc2ccccc2)nc2ccsc12	HT1080 IDH1KD tx inconclusive, DT40 TDP1 CPT inconclusive
CCN(C(=O)CSc1nc2scc(-c3ccccc3)c2c(=O)n1C)C1CCS(=O)(=O)C1 (configuration not stated)	none
O=C(N/N=C/c1ccc(Br)s1)c1ccc([N+](=O)[O-])cc1	KB-3-1 cytotox inconclusive, HT1080-NT tox inconclusive, TDP1 cell noCPT 2.6µM, HT1080 IDH1KD tx inconclusive, DT40 TDP1 CPT inconclusive
COc1cc(OC)c(N(C)S(=O)(=O)c2cccc(C(=O)OCC(=O)NCc3ccco3)c2)cc1Cl	TDP1 cell noCPT inconclusive, HT1080 IDH1KD tx inconclusive, DT40 TDP1 CPT inconclusive
CCOc1ccc(C(O)(c2ccccc2)C(CN2CCCC2)c2ccccc2)cc1 (configuration not stated)	HT1080-NT tox inconclusive, TDP1 cell noCPT 7.31µM, DT40 TDP1 CPT inconclusive
CC(C)Cn1cc(NC(=O)NCc2ccc(Cl)cc2)c2ccccc2c1=O	TDP1 cell noCPT 18µM, DT40 TDP1 CPT inconclusive (no result: HT1080-NT tox, HT1080 IDH1KD tx)
Cc1ncsc1CCSc1n[nH]c(=O)n1-c1ccccc1	DT40 TDP1 CPT inconclusive
CCN(CC)c1ccc(/C=N/NC(=O)c2ccco2)c(O)c1	KB-3-1 cytotox inconclusive, HT1080-NT tox inconclusive, TDP1 cell noCPT 2.59µM, HT1080 IDH1KD tx inconclusive, DT40 TDP1 CPT 5.17µM
Cc1ccc(S(=O)c2snnc2C)cc1 (configuration not stated)	none
COc1cccc(N2CN(CCc3ccccc3)CNC2=S)c1	TDP1 cell noCPT inconclusive
CC[N+](C)(C)CCN(Cc1ccc(Cl)cc1)c1ccccn1	TDP1 cell noCPT 9.2µM, DT40 TDP1 CPT 18µM
O=[N+]([O-])c1cccc(-c2ccc(/C=N/NC(=S)NCc3ccco3)o2)c1	HT1080-NT tox inconclusive, TDP1 cell noCPT 16.4µM, KB-V1 MDR tox inconclusive, HT1080 IDH1KD tx inconclusive, DT40 TDP1 CPT 23.1µM
Cc1noc(C)c1S(=O)(=O)N1CCCC(C(=O)NCCc2ccc(Cl)cc2)C1 (configuration not stated)	TDP1 cell noCPT inconclusive, DT40 TDP1 CPT inconclusive
